Data taken from PubChem BioAssay AID1159580 (chemical genetic matrix, 2015).
Screen size: about 5,500 compounds; about 2,000 (36%) were called active. Not shown: some 18% with an inconclusive outcome. No stated cut-off is given here; in the data, active means normalized growth mostly below about 0.91 (no sharp cut-off); inconclusive means no clear call, values can overlap the other calls; inactive means mostly above about 0.92. The list shows a part of the results.

Test: chemical genetic growth profiling, strain panel (AID 1159580);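 further: tested at 20 µM; growth read once vehicle control cultures reached saturation at 30 °C; 1 = growth at the plate median or of vehicle wells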
Details: growth OD

Measured: normalized growth

COc1cc([C@@H]2c3cc4c(cc3C(O[C@@H]3O[C@@H]5CO[C@@H](c6cccs6)OC5[C@H](O)[C@H]3O)C3COC(=O)[C@@H]32)OCO4)cc(OC)c1O (stereo not given in full)
inactive: S. cerevisiae deletion strains, locus YJR066W, strain TOR1, stronger effect = lower value 0.99 | S. cerevisiae deletion strains, locus YKL009W, strain mrt4, stronger effect = lower value 1.03 | S. cerevisiae deletion strains, locus YKL068W, stronger effect = lower value 1.01 | S. cerevisiae deletion strains, locus YKL085W, strain MDH1 (second series), stronger effect = lower value 1 | S. cerevisiae deletion strains, locus YKL085W, strain MDH1, stronger effect = lower value 1 | S. cerevisiae deletion strains, locus YKL160W, strain elf1, stronger effect = lower value 1.05 | S. cerevisiae deletion strains, locus YKL190W, strain CNB1, stronger effect = lower value 0.997 | S. cerevisiae deletion strains, locus YKR001C, strain vps1, stronger effect = lower value 1.02 | S. cerevisiae deletion strains, locus YKR026C, strain gcn3, stronger effect = lower value 0.986 | S. cerevisiae deletion strains, locus YKR091W, strain srl3, stronger effect = lower value 0.998 | S. cerevisiae deletion strains, locus YLL001W, strain dnm1, stronger effect = lower value 1.05 | S. cerevisiae deletion strains, locus YLL026W, stronger effect = lower value 0.984 | S. cerevisiae deletion strains, locus YLL041C, strain sdh2, stronger effect = lower value 0.967 | S. cerevisiae deletion strains, locus YLR027C, strain aat2, stronger effect = lower value 0.985 | S. cerevisiae deletion strains, locus YLR039C, strain RIC1, stronger effect = lower value 1.01 | S. cerevisiae deletion strains, locus YLR058C, strain SHM2, stronger effect = lower value 1 | S. cerevisiae deletion strains, locus YLR102C, strain apc9, stronger effect = lower value 1.02 | S. cerevisiae deletion strains, locus YLR113W, strain HOG1, stronger effect = lower value 1.01 | S. cerevisiae deletion strains, locus YLR221C, strain rsa3, stronger effect = lower value 1.03 | S. cerevisiae deletion strains, locus YLR258W, strain gsy2, stronger effect = lower value 1 | S. cerevisiae deletion strains, locus YLR262C, strain YPT6 (second series), stronger effect = lower value 1 | S. cerevisiae deletion strains, locus YLR262C, strain YPT6, stronger effect = lower value 0.964 | S. cerevisiae deletion strains, locus YLR268W, strain sec22, stronger effect = lower value 1.02 | S. cerevisiae deletion strains, locus YLR320W, strain mms22, stronger effect = lower value 1.01 | S. cerevisiae deletion strains, locus YLR330W, strain CHS5, stronger effect = lower value 0.999 | S. cerevisiae deletion strains, locus YLR342W, strain FKS1 (second series), stronger effect = lower value 1.01 | S. cerevisiae deletion strains, locus YLR342W, strain FKS1, stronger effect = lower value 0.99 | S. cerevisiae deletion strains, locus YLR357W, strain rsc2, stronger effect = lower value 0.98 | S. cerevisiae deletion strains, locus YLR370C, strain arc18, stronger effect = lower value 0.986 | S. cerevisiae deletion strains, locus YLR371W, strain rom2, stronger effect = lower value 1.01 | S. cerevisiae deletion strains, locus YLR384C, strain iki3, stronger effect = lower value 0.97 | S. cerevisiae deletion strains, locus YLR418C, strain cdc73, stronger effect = lower value 1.02 | S. cerevisiae deletion strains, locus YML016C, strain PPZ1, stronger effect = lower value 1 | S. cerevisiae deletion strains, locus YML032C, strain rad52, stronger effect = lower value 0.917 | S. cerevisiae deletion strains, locus YML120C, strain ndi1, stronger effect = lower value 1.02 | S. cerevisiae deletion strains, locus YML124C, strain tub3, stronger effect = lower value 1.01 | S. cerevisiae deletion strains, locus YMR058W, strain fet3, stronger effect = lower value 0.993 | S. cerevisiae deletion strains, locus YMR078C, strain ctf18, stronger effect = lower value 1.01 | S. cerevisiae deletion strains, locus YMR125W, strain sto1, stronger effect = lower value 1.01 | S. cerevisiae deletion strains, locus YMR129W, stronger effect = lower value 0.983 | S. cerevisiae deletion strains, locus YMR205C, strain PFK2, stronger effect = lower value 1.02 | S. cerevisiae deletion strains, locus YMR223W, strain ubp8, stronger effect = lower value 1.02 | S. cerevisiae deletion strains, locus YMR231W, strain pep5, stronger effect = lower value 0.978 | S. cerevisiae deletion strains, locus YMR263W, strain SAP30, stronger effect = lower value 1 | S. cerevisiae deletion strains, locus YMR307W, strain GAS1, stronger effect = lower value 0.933 | S. cerevisiae deletion strains, locus YNL067W, strain RPL9B, stronger effect = lower value 0.998 | S. cerevisiae deletion strains, locus YNL071W, strain lat1, stronger effect = lower value 0.976 | S. cerevisiae deletion strains, locus YNL128W, strain TEP1, stronger effect = lower value 1.02 | S. cerevisiae deletion strains, locus YNL183C, strain NPR1, stronger effect = lower value 0.987 | S. cerevisiae deletion strains, locus YNL209W, strain ssb2, stronger effect = lower value 0.985 | S. cerevisiae deletion strains, locus YNL233W, strain BNI4, stronger effect = lower value 1 | S. cerevisiae deletion strains, locus YNL248C, strain rpa49, stronger effect = lower value 0.999 | S. cerevisiae deletion strains, locus YNL250W, strain rad50, stronger effect = lower value 0.977 | S. cerevisiae deletion strains, locus YNL271C, strain bni1, stronger effect = lower value 1.02 | S. cerevisiae deletion strains, locus YNL298W, strain CLA4, stronger effect = lower value 1.04 | S. cerevisiae deletion strains, locus YNL307C, strain MCK1, stronger effect = lower value 1.03 | S. cerevisiae deletion strains, locus YNL322C, strain KRE1 (second series), stronger effect = lower value 0.994 | S. cerevisiae deletion strains, locus YNR049C, strain mso1, stronger effect = lower value 0.978 | S. cerevisiae deletion strains, locus YNR052C, strain pop2, stronger effect = lower value 1.03 | S. cerevisiae deletion strains, locus YOL006C, strain TOP1, stronger effect = lower value 0.89 | S. cerevisiae deletion strains, locus YOL012C, strain htz1 0.835 | S. cerevisiae deletion strains, locus YOL147C, strain pex11, stronger effect = lower value 1.01 | S. cerevisiae deletion strains, locus YOR001W, strain rrp6, stronger effect = lower value 0.933 | S. cerevisiae deletion strains, locus YOR061W, strain CKA2, stronger effect = lower value 1 | S. cerevisiae deletion strains, locus YOR069W, strain VPS5, stronger effect = lower value 1 | S. cerevisiae deletion strains, locus YOR070C, strain gyp1, stronger effect = lower value 0.991 | S. cerevisiae deletion strains, locus YOR080W, strain dia2, stronger effect = lower value 0.971 | S. cerevisiae deletion strains, locus YOR083W, strain WHI5, stronger effect = lower value 1.05 | S. cerevisiae deletion strains, locus YOR106W, strain vam3, stronger effect = lower value 1.02 | S. cerevisiae deletion strains, locus YOR136W, strain idh2, stronger effect = lower value 1.02 | S. cerevisiae deletion strains, locus YOR144C, strain elg1, stronger effect = lower value 1.01 | S. cerevisiae deletion strains, locus YOR184W, strain ser1, stronger effect = lower value 1.01 | S. cerevisiae deletion strains, locus YOR231W, strain MKK1, stronger effect = lower value 1 | S. cerevisiae deletion strains, locus YOR265W, strain rbl2, stronger effect = lower value 0.985 | S. cerevisiae deletion strains, locus YOR270C, strain vph1, stronger effect = lower value 0.891 | S. cerevisiae deletion strains, locus YOR290C, strain snf2, stronger effect = lower value 0.982 | S. cerevisiae deletion strains, locus YOR316C, strain cot1, stronger effect = lower value 1.03 | S. cerevisiae deletion strains, locus YPL051W, strain arl3, stronger effect = lower value 1.03 | S. cerevisiae deletion strains, locus YPL055C, strain LGE1, stronger effect = lower value 0.996 | S. cerevisiae deletion strains, locus YPL078C, strain atp4, stronger effect = lower value 1.03 | S. cerevisiae deletion strains, locus YPL106C, strain sse1, stronger effect = lower value 1.01 | S. cerevisiae deletion strains, locus YPL240C, strain hsp82, stronger effect = lower value 0.99 | S. cerevisiae deletion strains, locus YPL241C, strain CIN2, stronger effect = lower value 1 | S. cerevisiae deletion strains, locus YPL256C, strain CLN2, stronger effect = lower value 1.03 | S. cerevisiae deletion strains, locus YPR119W, strain clb2, stronger effect = lower value 1.01 | S. cerevisiae deletion strains, locus YPR141C, strain kar3, stronger effect = lower value 1.01 | S. cerevisiae deletion strains, locus YPR163C, strain tif3, stronger effect = lower value 1.03 | S. cerevisiae deletion strains, locus YPR167C, strain met16, stronger effect = lower value 1.02 | S. cerevisiae deletion strains, strain wtn01, stronger effect = lower value 1.03 | S. cerevisiae strains, strain wild type, stronger effect = lower value 1.01
